Among the data in PubChem BioAssay (NCATS) are Potency, activity change, negative = inhibition and max response values, retold here.

Assay [1] deals with Glucocorticoid receptor (Homo sapiens) (UniProt P04150). Nature of the assay: GR-GFP Redistribution (AID 450;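 active = compounds whose dose series gives a full or clear partial fitted curve of increased nuclear translocation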; note: potency is the fitted concentration of half-maximal effect). Particulars: U2OS GR-GFP nuclear translocation, laser cytometry, 2 h.
The target is the same in assay [2]. The assay can be described thus: GR-EFC Redistribution (AID 451; calls by dose curve; note: potency is the fitted concentration of half-maximal effect). Particulars: CHO-K1 GR-EFC translocation, beta-gal luminescence, 2 h. Summed up: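 CHO-K1 cells stably expressing nuclear-localized β-gal enzyme acceptor and GR fused C-terminally to the enzyme donor fragment; ligand-driven nuclear translocation restores β-gal by complementation. Compounds titrated up to 46 uM final, 2 h at 37 °C; luminescence read.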

The target of assay [3] is Mitogen-activated protein kinase 10 (Mus musculus) (UniProt Q61831). The assay can be described thus: JNK3 AlphaScreen Assay (AID 530; active = well fitted curve in either direction with a large enough effect, not every such curve was filed as active;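 note: kinase came from lysate of stimulated human HepG2 cells; signal reports phosphorylation of biotinylated GST-cJun 1-79 at Ser73 with 10 µM ATP; % is set by controls: 0 for no effect and ±100 for the full control effect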). Summed up: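 Inhibitors reduce antibody binding to phosphorylated biotin-cJun, lowering AlphaScreen luminescence. Lysates from HepG2 cells pre-activated by IL-1beta plus TNF-alpha supplied JNK3; compounds were titrated.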
Background: Alpha assays give light when donor and acceptor beads are brought close together.

Assay [4] is described as follows: qHTS Assay for Lipid Storage Modulators (AID 1519; calls by dose curve; for activity change, negative = inhibition: % is set by controls: 0 for no effect and ±100 for the full control effect). Particulars: Drosophila S3 cells, BODIPY lipid droplet/cell ratio, laser cytometry, cells loaded with oleic acid; for activity change, negative = inhibition: at 57.5 µM (top of the series). Summed up:
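Cells seeded at 5,000 per well were treated with compounds over a concentration series and loaded with oleic acid (400 uM, as added). Lipid droplet fluorescence (488 nm excitation, 500-530 nm channel) was read by laser-scanning cytometry and normalized to 20 uM Triacsin C.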
(In general: Quantitative high-throughput screening tests each substance at several concentrations.)

The target in assay [5] is Ubiquitin carboxyl-terminal hydrolase 1 (Homo sapiens) (UniProt O94782). Nature of the assay: Inhibitors of USP1/UAF1: Pilot qHTS (AID 504865).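 Note: rhodamine fluorescence freed from ubiquitin-rhodamine substrate followed over time; top concentration of the series differs between compounds; % is set by controls: 0 for no effect and ±100 for the full control effect; nearly all actives have a fitted effect of over 35% in size.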 Summed up: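 1nM USP1/UAF1 + cpd, 15 min RT; start w/ Ub-Rho 150nM final; kinetic FL 480/540 nm, 6 reads q60 s. Buffer 50mM HEPES pH 7.8, 0.5mM EDTA, 1mM TCEP, 0.01% Tween-20, 0.1 mg/ml BSA.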
Assay [6] addresses DNA dC->dU-editing enzyme APOBEC-3G (Homo sapiens) (UniProt Q9HC16). The assay can be described thus: qHTS for inhibitors of Vif-A3G interactions: Validation (AID 588379). Note: 0% is about no effect. An outline of the steps: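 HeLa cells stably expressing Vif and A3G-eYFP, 700 cells/well, incubated overnight at 37 deg C, then exposed to compound overnight at 37 deg C. Inhibition of Vif-mediated degradation read as increased yellow fluorescence (Ex 488/Em 500-530) by laser-scanning cytometry.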

Assay [7] has as its system Zika virus NS2B-NS3 protease. Nature of the assay: Primary screen GU AMC qHTS for Zika virus inhibitors (AID 1347154).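 Note: 0% = no-inhibitor control and -100% = no-enzyme control; nearly all actives have a fitted effect of over 70% in size.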 Summed up:
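Unlinked Zika NS2B hydrophilic domain/NS3 protease domain noncovalent complex (25 nM final) in 10 mM Tris-HCl pH 8.0, 0.01% Tween 20, with AMC peptide substrate. Fluorescence (ex 340, em 450 nm) change over 15 min, room temperature; percent inhibition fitted to 4-parameter Hill equation.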

A short description of assay [8]: Primary qHTS for small molecule stabilizers of the endoplasmic reticulum resident proteome: Secreted ER Calcium Modulated Protein (SERCaMP) assay (AID 1508630). Note: % is set by controls: 0 for no effect and ±100 for the full control effect. An outline of the steps:
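GLuc-SERCaMP-expressing SH-SY5Y cells, pretreated 16 h with compound, are challenged with thapsigargin to empty ER calcium stores; after 4 h, coelenterazine is added directly to the medium and luminescence is imaged.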

The target in assay [9] is 3',5'-cyclic-AMP phosphodiesterase 4B (Homo sapiens) (UniProt Q07343). Nature of the assay: qHTS Assay for Inhibitors of PDE-IV (AID 607; active = well fitted activation curve with a large enough effect in the main read-out, with a control signal flat, not every such curve was filed as active; note: % of control where 0% means no effect). An outline of the steps:
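HEK293 ACTOne cells with CNG channel (1000/well), endogenous PDE4; membrane potential dye, compounds up to 22.9 uM final. Fluorescence Ex 535/Em 590; RO 20-1724 (100 uM final) as reference.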

For assay [10], the target named is Cytochrome P450 2C19 (Homo sapiens) (UniProt P33261). The assay can be described thus: qHTS Assay for Inhibitors and Substrates of Cytochrome P450 2C19 (AID 899). Note: potency is the fitted concentration of half-maximal effect; nearly all actives have a fitted effect of over 60% in size. An outline of the steps:
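Human CYP2C19 (5nM) with Luciferin-H EGE at 10uM (its KM) in 50mM KPO4 was preincubated with compound for 10 min at 37C. NADPH regeneration started a 60 min 37C reaction. Luciferin was read by luminescence, normalized to 57uM ketoconazole.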

The mark [11] stands for this setting: measured here: cell count channel max response.
[12] abbreviates: measured here: lipid channel max response.

Inconclusive results are not listed. Calls of active or inactive are those of the source. Unless noted, calls come from the whole dose curve; as a rule, active = well fitted curve in the direction sought with a large enough effect; inconclusive = small, poorly fitted or top-dose-only effect, or another doubt; inactive = no such curve, though single readings can be large; an effect the other way counts as inactive or inconclusive.

Sequence of Ubiquitin carboxyl-terminal hydrolase 1 (Homo sapiens) (O94782 whole entry, looked up): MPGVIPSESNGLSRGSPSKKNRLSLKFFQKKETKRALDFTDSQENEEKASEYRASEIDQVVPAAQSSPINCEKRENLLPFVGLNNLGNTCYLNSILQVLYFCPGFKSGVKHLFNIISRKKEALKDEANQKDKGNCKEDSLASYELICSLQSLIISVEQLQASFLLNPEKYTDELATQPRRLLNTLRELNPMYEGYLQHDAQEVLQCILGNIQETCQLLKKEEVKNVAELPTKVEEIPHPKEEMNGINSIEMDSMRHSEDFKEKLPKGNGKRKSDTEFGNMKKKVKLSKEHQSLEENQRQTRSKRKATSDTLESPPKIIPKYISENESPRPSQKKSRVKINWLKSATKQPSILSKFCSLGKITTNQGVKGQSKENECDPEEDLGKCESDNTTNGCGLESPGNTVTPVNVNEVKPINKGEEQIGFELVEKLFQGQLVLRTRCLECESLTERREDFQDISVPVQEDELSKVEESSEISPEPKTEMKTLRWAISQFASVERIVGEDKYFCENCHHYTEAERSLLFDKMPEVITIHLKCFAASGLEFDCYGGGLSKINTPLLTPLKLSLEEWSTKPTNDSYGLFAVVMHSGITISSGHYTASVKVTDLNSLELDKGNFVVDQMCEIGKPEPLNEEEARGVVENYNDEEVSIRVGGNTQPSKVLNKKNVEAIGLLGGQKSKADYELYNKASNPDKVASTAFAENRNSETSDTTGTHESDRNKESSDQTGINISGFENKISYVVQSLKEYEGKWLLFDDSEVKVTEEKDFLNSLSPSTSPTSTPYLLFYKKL
Sequence of Glucocorticoid receptor (Homo sapiens) (P04150 whole entry, looked up, the tested form may be a part): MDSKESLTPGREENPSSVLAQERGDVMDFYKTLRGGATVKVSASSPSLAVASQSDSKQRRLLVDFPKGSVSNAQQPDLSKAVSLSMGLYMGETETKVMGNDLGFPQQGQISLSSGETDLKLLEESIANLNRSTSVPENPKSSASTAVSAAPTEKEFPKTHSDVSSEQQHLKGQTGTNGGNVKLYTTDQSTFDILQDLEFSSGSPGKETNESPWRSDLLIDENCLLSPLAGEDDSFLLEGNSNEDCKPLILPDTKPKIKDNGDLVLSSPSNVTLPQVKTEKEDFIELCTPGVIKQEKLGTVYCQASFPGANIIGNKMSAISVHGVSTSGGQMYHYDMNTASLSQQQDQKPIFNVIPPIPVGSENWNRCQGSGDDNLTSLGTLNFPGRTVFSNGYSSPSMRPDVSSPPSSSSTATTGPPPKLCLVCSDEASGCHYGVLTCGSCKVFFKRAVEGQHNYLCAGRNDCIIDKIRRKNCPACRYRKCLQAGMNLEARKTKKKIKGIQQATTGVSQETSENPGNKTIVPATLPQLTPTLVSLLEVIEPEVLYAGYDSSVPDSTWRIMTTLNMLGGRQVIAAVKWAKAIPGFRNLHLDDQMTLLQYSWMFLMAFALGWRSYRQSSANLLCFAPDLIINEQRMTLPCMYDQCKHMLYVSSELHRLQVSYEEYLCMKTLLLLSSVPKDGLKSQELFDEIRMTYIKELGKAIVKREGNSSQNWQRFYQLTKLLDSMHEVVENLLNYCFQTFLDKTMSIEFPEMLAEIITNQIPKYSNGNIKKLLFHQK
Sequence of DNA dC->dU-editing enzyme APOBEC-3G (Homo sapiens) (Q9HC16 whole entry, looked up): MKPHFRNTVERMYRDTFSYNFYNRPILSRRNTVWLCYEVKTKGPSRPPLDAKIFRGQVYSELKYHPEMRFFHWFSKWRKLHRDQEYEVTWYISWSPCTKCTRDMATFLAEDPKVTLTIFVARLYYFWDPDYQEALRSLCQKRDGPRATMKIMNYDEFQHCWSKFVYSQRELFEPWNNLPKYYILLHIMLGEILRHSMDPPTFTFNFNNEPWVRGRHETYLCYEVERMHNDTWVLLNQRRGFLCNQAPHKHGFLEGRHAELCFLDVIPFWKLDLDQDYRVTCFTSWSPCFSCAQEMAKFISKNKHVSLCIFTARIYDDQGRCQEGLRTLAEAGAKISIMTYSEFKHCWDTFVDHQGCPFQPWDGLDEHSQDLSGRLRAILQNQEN
Sequence of 3',5'-cyclic-AMP phosphodiesterase 4B (Homo sapiens) (Q07343 whole entry, looked up): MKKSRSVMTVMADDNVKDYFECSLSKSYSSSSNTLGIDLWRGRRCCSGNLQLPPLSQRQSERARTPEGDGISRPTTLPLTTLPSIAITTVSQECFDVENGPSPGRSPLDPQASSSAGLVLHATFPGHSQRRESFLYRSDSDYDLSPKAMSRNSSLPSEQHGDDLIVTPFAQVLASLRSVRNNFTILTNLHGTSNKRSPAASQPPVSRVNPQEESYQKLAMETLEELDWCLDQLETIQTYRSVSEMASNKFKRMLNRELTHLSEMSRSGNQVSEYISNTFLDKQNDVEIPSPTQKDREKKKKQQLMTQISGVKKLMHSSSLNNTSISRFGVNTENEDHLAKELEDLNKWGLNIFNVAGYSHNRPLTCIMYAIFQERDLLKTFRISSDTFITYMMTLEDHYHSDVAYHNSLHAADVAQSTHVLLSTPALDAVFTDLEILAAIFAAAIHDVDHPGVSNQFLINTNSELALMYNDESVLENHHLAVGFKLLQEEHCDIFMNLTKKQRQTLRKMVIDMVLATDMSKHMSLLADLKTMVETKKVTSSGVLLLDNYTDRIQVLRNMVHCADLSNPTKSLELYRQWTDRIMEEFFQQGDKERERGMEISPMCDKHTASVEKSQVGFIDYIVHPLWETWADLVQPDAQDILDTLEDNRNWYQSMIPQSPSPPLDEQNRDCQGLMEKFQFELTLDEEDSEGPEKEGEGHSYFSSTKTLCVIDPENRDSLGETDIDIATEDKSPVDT
Sequence of Cytochrome P450 2C19 (Homo sapiens) (P33261 whole entry, looked up): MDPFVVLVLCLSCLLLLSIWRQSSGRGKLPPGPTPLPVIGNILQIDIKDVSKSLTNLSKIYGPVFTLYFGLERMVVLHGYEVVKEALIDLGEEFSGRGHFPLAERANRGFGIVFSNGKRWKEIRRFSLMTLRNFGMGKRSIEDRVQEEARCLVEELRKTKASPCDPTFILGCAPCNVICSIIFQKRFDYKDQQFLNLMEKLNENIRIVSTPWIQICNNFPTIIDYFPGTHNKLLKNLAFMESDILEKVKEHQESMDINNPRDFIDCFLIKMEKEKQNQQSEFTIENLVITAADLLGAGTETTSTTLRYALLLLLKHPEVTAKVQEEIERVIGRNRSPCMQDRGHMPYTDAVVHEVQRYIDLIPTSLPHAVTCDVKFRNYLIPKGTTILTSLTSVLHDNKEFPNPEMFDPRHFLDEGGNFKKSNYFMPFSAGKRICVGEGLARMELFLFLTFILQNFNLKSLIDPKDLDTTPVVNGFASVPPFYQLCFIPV

On to `CSc1nc(N)c2ncn([C@H]3O[C@H](COP(=O)(O)OP(=O)(O)O)[C@@H](O)[C@@H]3O)c2n1`, for which the Potency in [1] and in assay [2] was > 46 µM (inactive) throughout. Further, the Potency entry in assay [3], in [5], in [6], in [7] and in [8] was “inactive” throughout. Also, the activity change, negative = inhibition in [4] is 8.63% (inactive). In addition, the max response came to 13.1% in assay [4] (setting [11]) and 26.1% in [4] (setting [12]).
Turning to `NC1(C(=O)O)CC(C(=O)O)C1` (stereo unspecified), the Potency in assay [1] and in assay [2] was > 46 µM (inactive) throughout. In addition, the Potency result in [3], in assay [9], in [5], in assay [6], in [7] and in assay [8] was “inactive” each time. The activity change, negative = inhibition in [4] is 5.41% (inactive). Moreover, the max response in assay [4] (setting [11]) worked out at 2.35%; in assay [4] (setting [12]), 10.2%.
Turning to `N[C@@H](Cn1cc(F)c(=O)[nH]c1=O)C(=O)O`, the Potency in assay [1] and in [2] was > 46 µM (inactive) in each case. For the same compound, the Potency entry in assay [3], in assay [5], in [6], in [7] and in assay [8] was “inactive” throughout. In [4], the activity change, negative = inhibition is -2.96% (inactive). Also, the max response in assay [4] (setting [11]) is 17.5%; in assay [4] (setting [12]) it was 14.7%.
For the compound `Nc1ncnc2c1ncn2[C@@H]1O[C@H](COP(=O)(O)OP(=O)(O)O)[C@@H](O)[C@H]1O`, in assay [4], the activity change, negative = inhibition was 5.3% (inactive). The max response in assay [4] (setting [11]) is -2.57%; in [4] (setting [12]), 2.42%. Besides, the Potency entry in assay [5], in [6], in assay [7] and in assay [8] was “inactive” throughout.
As to `CCN(CC)CC1CCN(c2ncc3ncnc(Nc4ccc(F)c(Cl)c4)c3n2)CC1`, the Potency entry in [7] and in [8] was “inactive” in each case.
For the compound `NC(=O)CCCCn1ccc(NC(N)=NCC(F)(F)F)n1`, the Potency in [1] and in assay [2] was > 46 µM (inactive) in each case. The Potency result in assay [3], in [6], in assay [7] and in assay [8] was “inactive” each time. Besides, in assay [4], the activity change, negative = inhibition is 1.74% (inactive). The results for the max response in assay [4] (setting [11]) and in [4] (setting [12]) were 5.7% and 6.79%, respectively.
In the case of `NC(C(=O)O)c1cc(O)c(Cl)c(O)c1` (stereo unspecified), the Potency result in [7] and in assay [8] was “inactive” in each case.
Turning to `O=C1CC[C@H](C(=O)O)N1`, the Potency result in assay [7] and in assay [8] was “inactive” each time.
In the case of `NC1(C(=O)O)C[C@H](C(=O)O)[C@H](C(=O)O)C1` (stereo partly specified), the Potency is > 46 µM (inactive) in assay [1], > 46 µM (inactive) in assay [2] and 0.398 µM (active) in assay [10]. In addition, the Potency result in assay [3], in assay [9], in assay [6], in assay [7] and in assay [8] was “inactive” throughout. In addition, in assay [4], the activity change, negative = inhibition is 1.98% (inactive). Besides, the results for the max response in assay [4] (setting [11]) and in assay [4] (setting [12]) were 12.8% and 14.8%, respectively.
`CC(C)(C)n1nc(-c2ccc(Cl)cc2)c2c(N)ncnc21`: the Potency entry in assay [7] and in [8] was “inactive” in each case.
